The source made the active and inactive calls. Unless noted, how the calls were made is not given here.
What was measured:
[1] = compound effects on lung adenocarcinoma cell viability – A549, calcein-AM fluorescence, 48 h, basal, profiling panel (AID 1162); details: higher = more signal; further: test concentration not given here
[2] = compound effects on differentiated 3T3-L1 adipocyte viability – cell-based, 3T3-L1 adipocytes, calcein-AM fluorescence, 48 h, basal, profiling panel (AID 1163); details: 3T3-L1 adipocytes viability, higher = more signal; further: test concentration not given here
[3] = compound effects on hepatocellular carcinoma cell viability – HepG2, calcein-AM fluorescence, 48 h, basal, profiling panel (AID 1164); details: higher = more signal; further: test concentration not given here
[4] = compound effects on multiple myeloma cell viability – MM1S, calcein-AM fluorescence, 48 h, basal, profiling panel (AID 1165); details: higher = more signal;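 further: viability of MM1S multiple myeloma cells under basal unstimulated conditions; test concentration not given here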
[5] = calcein-AM signal in unstimulated myeloma cells – cell-based, calcein-AM fluorescence, 48 h, PK04 Diversity Set, profiling panel (AID 1166); details: RPMI8226 myeloma viability, higher = more signal;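 further: cells grown under basal conditions without added stimulus; test concentration not given here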
[6] = JC-1 mitochondrial signal, unstimulated HepG2 cells – cell-based, JC-1 fluorescence, 24 h, 100 nL compound, profiling panel (AID 1167); details: HepG2 mitochondrial potential, higher = more signal; further: test concentration not given here
[7] = JC-1 mitochondrial signal, unstimulated adipocytes – cell-based, JC-1 fluorescence, 3T3-L1 adipocytes, 24 h, 100 nL compound, profiling panel (AID 1168); details: JC-1 mitochondrial fluorescence, higher = more signal, called active from +8 up or from −8 down; further: test concentration not given here
[8] = JC-1 mitochondrial signal, unstimulated myeloma cells – cell-based, JC-1 fluorescence, RPMI8226, 24 h, 100 nL compound, profiling panel (AID 1169); details: JC-1 mitochondrial potential fluorescence, higher = more signal; further: test concentration not given here
[9] = JC-1 mitochondrial signal, unstimulated MM1S myeloma – cell-based, JC-1 fluorescence, 24 h, 100 nL compound, profiling panel (AID 1170); details: MM1S mitochondrial potential, higher = more signal; further: test concentration not given here
[10] = resazurin metabolic signal in A549 cells – cell-based, resazurin fluorescence, 24 h, PK04 Diversity Set, profiling panel (AID 1171); details: A549 viability, higher = more signal, called active from +8 up or from −8 down; further: test concentration not given here
[11] = resazurin metabolic signal in HepG2 cells – cell-based, resazurin fluorescence, 24 h, PK04 Diversity Set, profiling panel (AID 1172); details: HepG2 viability, higher = more signal; further: test concentration not given here
[12] = budding yeast growth changes without added modifier – OD600, strain BY4716, 24 h, basal condition, primary screen (AID 1173); details: S. cerevisiae BY4716 growth, OD600, 24 h; higher = more signal, called active from +8 up or from −8 down
[13] = viability profiling in MM1S myeloma cells – cell-based, resazurin fluorescence, basal, 24 h, PK04 Diversity Set, profiling panel (AID 1174); details: higher = more signal, called active from +8 up or from −8 down; further: test concentration not given here
[14] = molecular target: Dihydroorotate dehydrogenase (quinone), mitochondrial (Plasmodium falciparum (isolate 3D7)) (UniProt Q08210); test: inhibition of P. falciparum DHODH – biochemical, C-terminal His tag, absorbance 600 nm, primary screen (AID 1175); details: PfDHODH enzyme, DCIP absorbance 600 nm; higher = more signal, called active from +8 up or from −8 down;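 further: recombinant parasite enzyme with a five histidine tag at its C terminus; test concentration not given here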
Chain of Dihydroorotate dehydrogenase (quinone), mitochondrial (Plasmodium falciparum (isolate 3D7)) (Q08210 whole entry, looked up): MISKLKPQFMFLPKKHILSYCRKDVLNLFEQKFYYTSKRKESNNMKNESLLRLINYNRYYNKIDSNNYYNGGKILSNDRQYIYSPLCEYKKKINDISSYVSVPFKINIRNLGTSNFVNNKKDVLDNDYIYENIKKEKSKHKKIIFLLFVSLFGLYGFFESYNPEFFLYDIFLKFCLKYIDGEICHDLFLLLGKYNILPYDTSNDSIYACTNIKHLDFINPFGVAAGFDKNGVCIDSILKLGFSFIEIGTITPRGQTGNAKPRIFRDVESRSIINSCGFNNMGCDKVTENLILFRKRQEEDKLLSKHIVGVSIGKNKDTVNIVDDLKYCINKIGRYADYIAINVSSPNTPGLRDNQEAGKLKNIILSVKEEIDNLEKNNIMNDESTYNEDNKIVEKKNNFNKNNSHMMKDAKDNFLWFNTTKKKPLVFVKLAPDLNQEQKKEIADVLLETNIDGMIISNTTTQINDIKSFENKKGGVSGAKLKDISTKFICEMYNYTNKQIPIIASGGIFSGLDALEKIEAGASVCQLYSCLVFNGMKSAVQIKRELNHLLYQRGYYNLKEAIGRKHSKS

[15] = inhibition of PAO1 biofilm formation – strain PAO1, LB-PBS medium, absorbance 600 nm, primary screen (AID 1176); further: test concentration not given here; details: P. aeruginosa PAO1 growth/biofilm, A600, 12 h; higher = more signal
[16] = growth modulation of vineyard yeast isolate – strain RM11-1a, OD600, basal, 24 h, primary screen (AID 1177);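 further: cultures grown under basal conditions with no added stressor; test concentration not given here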; details: S. cerevisiae RM11-1a growth, OD600, 24 h; higher = more signal, called active from +8 up or from −8 down
[17] = growth of efflux-deficient E. coli DRC39 – strain DRC39, OD650, 24 h, E. coli filamentation inducers, primary screen (AID 1178);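 further: growth measured as culture turbidity by optical density at 650 nm; test concentration not given here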; details: E. coli DRC39 acrAB, higher = more signal, called active from +8 up or from −8 down
[18] = growth of efflux-deficient E. coli DRC39 – strain DRC39, OD650, 48 h, E. coli filamentation inducers, primary screen (AID 1179);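 further: screen aims at cell division blockers that make cells filament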; details: E. coli DRC39 delta-acrAB growth, higher = more signal, called active from +8 up or from −8 down
[19] = viability profiling in RPMI8226 myeloma cells – cell-based, resazurin fluorescence, basal, 24 h, PK04 Diversity Set, profiling panel (AID 1180); details: higher = more signal;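 further: RPMI8826 multiple myeloma cell line at 5000 cells per well; test concentration not given here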
[20] = molecular target: E3 ubiquitin-protein ligase XIAP (Homo sapiens) (UniProt P98170); test: small molecules binding XIAP protein – biophysical, small-molecule microarray, fluorescence 635 nm, primary screen (AID 1181); details: higher = more signal;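 further: score merges 667 nm emission and signal to noise over triplicate slides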
Chain of E3 ubiquitin-protein ligase XIAP (Homo sapiens) (P98170 whole entry, looked up): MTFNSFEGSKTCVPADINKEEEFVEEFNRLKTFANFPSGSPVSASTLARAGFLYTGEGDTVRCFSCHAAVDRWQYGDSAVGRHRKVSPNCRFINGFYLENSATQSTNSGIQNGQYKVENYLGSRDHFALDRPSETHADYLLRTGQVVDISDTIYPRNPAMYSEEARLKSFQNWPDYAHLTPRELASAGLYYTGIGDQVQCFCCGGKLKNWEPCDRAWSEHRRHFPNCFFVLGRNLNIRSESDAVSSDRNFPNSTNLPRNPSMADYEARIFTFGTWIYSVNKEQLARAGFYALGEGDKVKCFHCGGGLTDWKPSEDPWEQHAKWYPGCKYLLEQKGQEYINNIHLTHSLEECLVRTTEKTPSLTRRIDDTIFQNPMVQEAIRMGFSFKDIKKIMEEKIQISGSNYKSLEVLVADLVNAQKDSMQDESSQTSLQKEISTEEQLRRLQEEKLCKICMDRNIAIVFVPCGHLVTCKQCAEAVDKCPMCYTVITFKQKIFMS

Compound	z-score [1]	z-score [2]	z-score [3]	z-score [4]	z-score [5]	z-score [6]	z-score [7]	z-score [8]	z-score [9]	z-score [10]	z-score [11]	z-score [12]	z-score [13]	composite z-score [14]	z-score [15]	z-score [16]	z-score [17]	z-score [18]	z-score [19]	composite z-score [20]
CN1C(=O)C2C(C3CC3)C=C3CN(Cc4cccc(Cl)c4)[C@@H]([C@@H](O)Cc4ccccc4)C3C2C1=O (stereo not given in full)	1.19	0.638	0.506	-1.81	-2.67	1.24	-0.424 (inactive)	-0.426	-0.939	0.43 (inactive)	0.313	-1.83 (inactive)	0.076 (inactive)	-0.0831 (inactive)	0.601 (inactive)	0.248 (inactive)	0.942 (inactive)	0.588 (inactive)	-0.0321	-0.0264
COc1ccc([Si](C)(C)[C@@H]2[C@@H](CC(=O)N(CCO)Cc3ccccc3)O[C@]3(C(=O)N(Cc4ccc(I)cc4)c4ccccc43)[C@H]2C)cc1	-1.14	0.909	-1.59	-2.54	-4.17	1.17	0.448 (inactive)	-1.2	-0.732	-2.88 (inactive)	-1.42	-0.498 (inactive)	-2.27 (inactive)	1.07 (inactive)	1.1 (inactive)	2.45 (inactive)	-0.318 (inactive)	-0.699 (inactive)	-2.52	-0.0658
C=C(COC)C(=O)CC[C@@H](OC(C)=O)c1ccccc1OCCO	0.177	1.37	-0.601	-3.28	-1.75	0.143	-0.22 (inactive)	-0.557	-1.82	0.837 (inactive)	0.463	-0.947 (inactive)	-0.851 (inactive)	-1.34 (inactive)	0.166 (inactive)	-1.56 (inactive)	0.661 (inactive)	-0.061 (inactive)	-1.09	-0.102
COCCOC(=O)N1C(=O)[C@@]2(c3cc(C#CCCO)ccc31)[C@H](c1ccc(OCCO)cc1)N1[C@H](c3ccccc3)[C@H](c3ccccc3)OC(=O)[C@H]1[C@@H]2C(=O)N1CCCCCCC1	0.139	0.005	-0.584	-0.993	-1.03	-0.437	-2.09 (inactive)	0.309	-0.958	-0.232 (inactive)	-0.21	0.532 (inactive)	-0.292 (inactive)	-0.0613 (inactive)	1.68 (inactive)	1.13 (inactive)	-0.442 (inactive)	-0.457 (inactive)	-0.621	0.152
COC(=O)[C@H](Cc1ccc(O)cc1)N[C@@H](/C=C/C1CC1)[C@H](O)Cc1ccccc1	-0.0547	-1.21	0.192	-1.69	-0.192	-1.82	-0.177 (inactive)	-0.512	-1.01	0.0243 (inactive)	-0.752	-3.58 (inactive)	-0.163 (inactive)	-0.23 (inactive)	-0.459 (inactive)	0.0871 (inactive)	-0.396 (inactive)	-0.571 (inactive)	0.177	0.85
C=C(C)[C@@H]1CC=C(C(O)C2C=CC3C(=O)N(c4ccccc4)C(=O)C3N2Nc2ccc([N+](=O)[O-])cc2)CC1 (stereo not given in full)	0.485	0.153	0.736	-0.807	-0.493	-0.307	-2.47 (inactive)	-0.507	0.451	-0.963 (inactive)	-0.783	0.139 (inactive)	-0.66 (inactive)	1 (inactive)	0.741 (inactive)	0.526 (inactive)	-1.17 (inactive)	-1.37 (inactive)	-0.204	-0.0848
C[N+](C)(C)CCCCNC(=O)[C@H]1C[C@H]2C(=O)N[C@@H](Cc3ccccc3)C(=O)N2[C@H]1c1cccc(OCCO)c1	-0.52	-0.878	-0.097	0.135	-0.748	-0.559	-0.318 (inactive)	0.0888	-0.4	-0.967 (inactive)	-3.26	1.07 (inactive)	-0.476 (inactive)	-30.8 (active)	0.544 (inactive)	0.103 (inactive)	0.548 (inactive)	0.779 (inactive)	-0.863	0.459
C=CC[C@@]12N=C(c3ccc(OCCCO)cc3)O[C@@H]1c1ccccc1N(CCC)C2=O	-0.604	0.96	-1.16	-1.79	-3.66	1.07	2.64 (inactive)	-1.22	-0.994	0.0626 (inactive)	0.167	-2.22 (inactive)	-1.19 (inactive)	-0.147 (inactive)	1.2 (inactive)	0.829 (inactive)	0.215 (inactive)	1.02 (inactive)	-0.473	-0.132
CC(C)NC(=O)[C@@]1(c2ccc([N+](=O)[O-])cc2)CC(=O)N(CC23CC4CC(CC(C4)C2)C3)[C@@H]1c1ccc(CO)cc1	-1.34	0.999	-1.72	-2.06	-3.8	-1.38	-0.959 (inactive)	-0.6	-0.24	-2.03 (inactive)	-1.21	-0.692 (inactive)	-2.06 (inactive)	-0.257 (inactive)	0.792 (inactive)	0.311 (inactive)	-0.502 (inactive)	-0.655 (inactive)	-3.14	-0.0295
